PPARg SRC-2 ag = promotes SRC-2 coactivator recruitment by human PPARgamma. PPARgamma LBD-SRC-2 recruitment, biochemical. P37231. activation, % at 8 µM. 200,000 tested, 0.34% active. AID 1032; in the data active = activation above about 22%;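 also: 0% = vehicle and 100% = reference agonist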
Target sequence (P37231 whole entry, looked up, the tested form may be a part): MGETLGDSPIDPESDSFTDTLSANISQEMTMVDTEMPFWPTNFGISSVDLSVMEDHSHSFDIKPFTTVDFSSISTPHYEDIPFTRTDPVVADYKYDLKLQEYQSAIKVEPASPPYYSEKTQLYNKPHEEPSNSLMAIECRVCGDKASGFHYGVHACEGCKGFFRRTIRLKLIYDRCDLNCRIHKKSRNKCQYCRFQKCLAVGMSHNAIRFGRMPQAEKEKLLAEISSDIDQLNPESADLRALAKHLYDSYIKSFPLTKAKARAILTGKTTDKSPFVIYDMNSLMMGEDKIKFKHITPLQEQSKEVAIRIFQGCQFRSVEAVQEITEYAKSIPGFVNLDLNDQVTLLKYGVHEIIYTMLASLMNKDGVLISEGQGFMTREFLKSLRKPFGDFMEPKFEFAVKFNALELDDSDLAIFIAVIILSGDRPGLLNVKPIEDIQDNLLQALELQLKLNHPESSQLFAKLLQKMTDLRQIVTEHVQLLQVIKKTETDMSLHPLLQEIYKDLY
TR-FRET SRC-2 ct = flags TR-FRET format artefacts in PPARgamma SRC-2 recruitment agonist screen; 200,000 tested, 0.4% active; AID 1049; TR-FRET artefact counter-screen; stronger effect = higher value; TR-FRET ratio at 8 µM
PPARg SRC1 recr = agonists of human PPARgamma SRC-1 coactivator recruitment; PPARgamma-SRC-1 coactivator recruitment biochemical assay; activation, % at 8 µM; 200,000 tested, 0.41% active; AID 631; in the data active = activation above about 19%;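 also: 0% = DMSO and 100% = reference agonist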
SRC1 TRFRET art = TR-FRET artefact, counter-screen to PPARgamma/SRC-1 agonist assay; TR-FRET detection artefact counter-screen, emission ratio; stronger effect = higher value; TR-FRET ratio at 8 µM; 99,000 tested, 0.34% active; in the data active = TR-FRET ratio above about 2300
SRC3 TRFRET art = flags TR-FRET format artefacts in PPARgamma SRC-3 recruitment agonist screen | TR-FRET artefact counter-screen, PPARgamma/SRC-3 format; stronger effect = higher value | AID 1048 | 99,000 tested, 0.39% active | TR-FRET ratio at 8 µM
PPARg SRC3 recr = PPARgamma-driven SRC-3 recruitment agonism; P37231; activation, % at 8 µM; biochemical PPARgamma/SRC-3 coactivator recruitment assay; 200,000 tested, 0.26% active; in the data active = activation above about 23%;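 also: 0% = DMSO and 100% = reference agonist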
* = called active by the depositor; x = no result shown. Hits are enriched below; roughly 0.9% of the tested compounds scored in any of these assays. Rule as the data show it, unless noted: active = TR-FRET ratio above about 2000; inactive = the rest.

SMILES	PPARg SRC-2 ag	TR-FRET SRC-2 ct	PPARg SRC1 recr	SRC1 TRFRET art	SRC3 TRFRET art	PPARg SRC3 recr
O=C(Nc1ccc(N2CCCCC2)cc1)c1cncc(Br)c1	6	1438	20*	x	x	5
Cc1nn(-c2ccccn2)c2c1-c1nc(N3CCOCC3)ncc1CC2	1	1572	22*	x	x	-6
Cn1c(=O)cc(OCCCC(=O)N2CCN(c3ccccc3)CC2)c2ccccc21	10	1446	4	x	x	3
COc1ccc(NS(=O)(=O)c2cccc(C(=O)NNC(=O)NCCCl)c2)cc1	-1	1735	9	1915	1738	3
CCN(CC)c1ccc(N=Cc2ccc(N(CC)CC)cc2O)cc1	27*	1964	14	x	x	41*
O=C(C1=C(O)C(=O)N(CCN2CCOCC2)C1c1cccnc1)c1cc2ccccc2o1 (configuration not stated)	3	1682	13	x	x	10
CCOC(=O)c1cc(-c2ccc3c(c2)OCO3)nc2onc(C)c12	10	1971*	2	x	x	-4
COc1ccc(CN2CCNC(=O)C2CC(=O)NCCCn2cccn2)c(OC)c1 (configuration not stated)	2	1576	5	1758	1783	9
CC(C)C(=O)N1C2CCC1CC(O)(c1ccc(F)cc1)C2 (configuration not stated)	-4	1527	-1	x	x	48*
CCCSc1nc(=S)n(Cc2ccccc2)c(C)c1C(C)=O	4	1609	-3	1747	1306	-2
C/C(=N\NC(=O)Cn1ccc(C(F)(F)F)n1)c1ccco1	7	1619	11	1685	1671	2
Cc1ccc(CSCC(=O)NCc2cccs2)cc1	3	1652	-3	1827	1540	5
O=S1(=O)CC2N=C(N(Cc3ccc(F)cc3Cl)c3ccccc3F)SC2C1 (configuration not stated)	25*	1811	3	1784	1453	-6
Cc1cccc(C)c1NC(=O)C1(N(Cc2ccco2)C(=O)CC2NC(=O)NC2=O)CCCC1 (configuration not stated)	7	1607	-2	x	x	9
Cc1nc(SCC(=O)OCc2ccccc2)c(C#N)c(-c2ccccc2)c1C(=O)Nc1ccccc1	-2	2287*	3	x	x	11
O=S(=O)(NCc1cc(-c2ccccc2Cl)no1)c1ccc(Cl)cc1	7	1598	-4	x	x	3
O=C(CSc1ccc2nnc(-c3ccccn3)n2n1)NCc1ccc2c(c1)OCO2	28*	1984*	-5	x	x	-2
O=C(CSc1nc2ccccc2c(=O)n1-c1ccc(F)cc1)Nc1ccc(Cl)c(S(=O)(=O)N2CCOCC2)c1	17	2212*	5	2261	2299*	16
O=C(CN1CCCC(O)C1)N1c2ccccc2Sc2ccc(C(F)(F)F)cc21 (configuration not stated)	3	1597	10	x	x	8
O=C(O)C1CCCCC1C(=O)Nc1cccc(Cl)c1Cl (configuration not stated)	-5	1368	5	x	x	1
O=C(CSc1ccc(-c2nc3ccccc3[nH]2)cn1)Nc1ccc(S(=O)(=O)N2CCCC2)cc1	5	1868	-1	1936	2021	1
Nc1cc(=O)[nH]c(SCC(=O)Nc2cc(S(=O)(=O)N3CCOCC3)ccc2Cl)n1	0	1697	3	1910	1565	-2
CCOC(=O)CSc1nnc(NCC(=O)OC(C)C)c(=O)[nH]1	7	1728	7	x	x	7
Cn1c(=O)cc(SCC(=O)NCC2COc3ccccc3O2)c2ccccc21 (configuration not stated)	15	1878	4	x	x	12
COC(=O)c1ccc(C2/C(=C(\O)c3cccc(OC)c3)C(=O)C(=O)N2CCCN(C)C)cc1 (configuration not stated)	0	1824	10	2143	1661	2
SMILES	PPARg SRC-2 ag	TR-FRET SRC-2 ct	PPARg SRC1 recr	SRC1 TRFRET art	SRC3 TRFRET art	PPARg SRC3 recr
COc1ccccc1-n1c(SCC(=O)N2CCOCC2)nc(O)c(Cc2ccccc2)c1=O	12	1653	5	x	x	18
O=C(c1cnc(-c2ccc(Cl)cc2)s1)c1ccc(Cl)cc1Cl	3	1430	12	x	x	36*
O=C(Nc1ccc2oc(-c3ccc4ccccc4c3)nc2c1)c1ccc2c(c1)OCCO2	7	1469	27*	x	x	7
CCOC(=O)C1CCN(CCC(=O)Nc2ccc(C)c(C)c2)CC1	-3	1537	22*	2091	1352	3
COc1ccc(C)cc1-n1nnnc1SCC(=O)c1ccc2c(c1)OCCO2	6	3766*	-9	x	x	-1
CCOC(=O)C1=C(N)c2ccccc2CC1C(C)C (configuration not stated)	-8	1537	0	x	x	-10
Cc1ccc(N(CC(=O)NC(C)(C)C)C(=O)CNC(=O)c2cccs2)cc1C	1	1580	4	1774	1618	3
CCCC(=O)Nc1ccc2c(c1)nc(CN1CCCCC1)n2C	-7	1729	1	x	x	4
Cc1ccc2nc(SCC(=O)NCc3ccco3)c(C#N)cc2c1	16	2312*	10	x	x	10
COc1cc(/C=N/Nc2nc3ccccc3[nH]2)ccc1O	9	1560	7	2030	1195	14
O=C(O)CN1CCN(Cc2ccc(F)cc2Cl)C1=O	8	1587	4	x	x	18
CCOC(=O)c1sc(=NC(=O)c2cccc(OC)c2)n(C)c1C	-1	1534	80*	x	x	-5
O=C1CCC([N+](=O)[O-])C(c2ccc(Cl)cc2)N1 (configuration not stated)	-2	1411	-2	x	x	-1
COc1ccc2sc3c(=O)[nH]c4ccccc4c3c2c1	1	1611	145*	x	x	8
Cc1cc2nnc(SCC(=O)Nc3cc(S(=O)(=O)N4CCOCC4)ccc3Cl)n2c2ccccc12	5	1718	4	1864	2297*	3
c1ccc2c(c1)CC/C2=N/Nc1nc2ccccc2[nH]1	5	1668	22*	1819	1717	8
Cc1cc(C(=O)CSc2nn3c(=O)c(C(C)(C)C)nnc3s2)c(C)n1-c1ccc(F)cc1	13	2070*	9	x	x	22
CCN(CC)c1ccc2cc(-c3nc4ccccc4n3C)c(=O)oc2c1	1	1610	-1	x	x	10
CN(C)c1ncc(C2=C(Cl)C(=O)C(N3CCCC3)=C(Cl)C2=O)s1	9	1624	26*	x	x	-7
O=C(CSc1nc2ccccc2s1)Nc1cc(S(=O)(=O)N2CCOCC2)ccc1Cl	12	1577	6	1864	2069*	7
FC(F)(F)c1nnc2c(Sc3ccc(Cl)cc3)nc3ccccc3n12	9	1457	32*	x	x	3

Screening results deposited in PubChem by The Scripps Research Institute Molecular Screening Center.
